# Assay results taken from PubChem BioAssay (NCATS).
# Values joined by “and” are separate entries in the source; they are usually repeats but may differ in a detail not shown here. Equal values may be shown once. Results filed as inconclusive are left out. A structure can be active in one record and inactive in another. Active and inactive are the calls of the source. Calls follow the shape of the dose curve; as a rule, active = well fitted curve in the direction sought with a large enough effect; inconclusive = small, poorly fitted or top-dose-only effect, or another doubt; inactive = no such curve, though single readings can be large; an effect the other way counts as inactive or inconclusive.
# Columns and labels:
# [1] = Viability qHTS for spleen associated tyrosine kinase inhibitor (SYKi) drug resistant MV4-11 cells (AID 1963824); conditions: SYKi-resistant MV4-11 viability, CellTiter-Glo, 72 h; series mostly up to 45 µM; also: nearly all actives have a fitted effect of over 35% in size
# Procedure, shortened: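 SYK inhibitor-resistant MV4-11 AML cells, 500 per well, added to predispensed compounds and incubated 72 hr at 37 C, 5% CO2. Viability measured by CellTiter-Glo luminescence after 10 min at room temperature.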
# [2] = Quantitative highthroughput screen to assess conditional lethalithy of NOMO1 cells grown in RPMI1640 with untreated serum (RPMI+s) (AID 1963876); conditions: NOMO1 AML cells in RPMI+serum, CellTiter-Glo viability, 48 h; series mostly up to 45.8 µM; also: nearly all actives have a fitted effect of over 35% in size;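 as to Viability: 100% = DMSO wells and 0% = empty wells without cells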
# Procedure, shortened: (§1)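 Each medium arm—HPLM with 10% dialyzed FBS, or RPMI1640 with 5 mM glucose and 10% untreated or dialyzed FBS—was screened against an 11-point, 3-fold compound titration for 48 h at 37 °C, with CellTiter-Glo luminescence as endpoint.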
# [3] = Quantitative highthroughput screen to assess conditional lethalithy of SEM cells grown in Human Plasma-Like Medium with dialyzed fetal bovine serum (HPLM+ds) (AID 1963882); conditions: SEM B-ALL cells in HPLM+ds, CellTiter-Glo viability, 48 h; series mostly up to 45.8 µM; also: nearly all actives have a fitted effect of over 35% in size
# Procedure, shortened: as §1
# [4] = Cellular viability qHTS for adrenocortical cancer (ACC) cell line SW-13 (AID 1963989); conditions: SW-13 ACC cells viability, CellTiter-Glo, 48 h; activity (max response): stronger effect = lower value; also: nearly all actives have a fitted effect of over 65% in size;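 as to activity (max response): cells grown in serum-free medium with ITS supplement; % is scaled to controls: 0 for no effect and ±100 for the full control effect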
# Procedure, shortened: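 SW-13 cells in ITS-supplemented serum-free DMEM were plated overnight, then exposed for 48 h at 37C to compound titrations (up to 46 uM final). Viability was read by CellTiter-Glo luminescence; four-parameter logistic fits gave IC50 and efficacy.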
# [5] = Cellular viability qHTS for adrenocortical cancer (ACC) cell line NCI-H295R (AID 1963990); conditions: CellTiter-Glo ATP luminescence, 48 h; series mostly up to 46.1 µM; also: nearly all actives have a fitted effect of over 60% in size
# Procedure, shortened: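 Luminescent ATP read-out (CellTiter-Glo, 20 min RT) after 48 h drug exposure of NCI-H295R cells; a titration up to 46 uM final. Data normalized to doxorubicin (100% inhibition) and DMSO (0%); 4-parameter fit gives IC50, max response.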
# [6] = Quantitative highthroughput screen to assess conditional lethalithy of NOMO1 cells grown in RPMI1640 with dialyzed fetal bovine serum (RPMI+ds) (AID 1963877); conditions: NOMO1 in RPMI+dialyzed FBS viability, ATP luminescence, 48 h; series mostly up to 45.8 µM; also: nearly all actives have a fitted effect of over 30% in size;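 as to Viability: 100% = DMSO control wells and 0% = empty wells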
# Procedure, shortened: as §1
# [7] = Quantitative highthroughput screen to assess conditional lethalithy of P12 Ichikawa cells grown in Human Plasma-Like Medium with dialyzed fetal bovine serum (HPLM+ds) (AID 1963879); conditions: ATP luminescence, 48 h; Potency: viability; series mostly up to 45.8 µM; also: nearly all actives have a fitted effect of over 35% in size
# Procedure, shortened: as §1
# [8] = Quantitative highthroughput screen to assess conditional lethalithy of P12 Ichikawa cells grown in RPMI1640 with dialyzed fetal bovine serum (RPMI+ds) (AID 1963880); conditions: ATP luminescence, 48 h; Potency: P12-Ichikawa viability; series mostly up to 45.8 µM; also: nearly all actives have a fitted effect of over 35% in size;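 as to Viability: 100% = DMSO wells and 0% = empty wells on each plate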
# Procedure, shortened: as §1
# [9] = Quantitative highthroughput screen to assess conditional lethalithy of SEM cells grown in RPMI1640 with unreated serum (RPMI+s) (AID 1963883); conditions: SEM B-ALL cells, CellTiter-Glo viability, 48 h; series mostly up to 45.8 µM; also: nearly all actives have a fitted effect of over 35% in size
# Procedure, shortened: as §1
# [10] = Quantitative highthroughput screen to assess conditional lethalithy of SEM cells grown in RPMI1640 with dialyzed fetal bovine serum (RPMI+ds) (AID 1963884); conditions: SEM B-ALL cells, RPMI+dialyzed FBS, CellTiter-Glo viability, 48 h; series mostly up to 45.8 µM; also: nearly all actives have a fitted effect of over 35% in size;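 as to Viability: 100% = DMSO control wells and 0% = empty wells without cells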
# Procedure, shortened: as §1
# [11] = Quantitative highthroughput screen to assess conditional lethalithy of NOMO1 cells grown in Human Plasma-Like Medium with dialyzed fetal bovine serum (HPLM+ds) (AID 1963878); conditions: NOMO1 AML cells in HPLM+ds, CellTiter-Glo viability, 48 h; series mostly up to 45.8 µM; also: nearly all actives have a fitted effect of over 35% in size;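 as to Viability: 100% = DMSO wells and 0% = empty wells on each plate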
# Procedure, shortened: as §1
# [12] = Quantitative highthroughput screen to assess conditional lethalithy of P12 Ichikawa cells grown in RPMI1640 with untreated serum (RPMI+s) (AID 1963881); conditions: ATP luminescence, 48 h; Potency: viability; series mostly up to 45.8 µM; also: nearly all actives have a fitted effect of over 35% in size;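 as to Viability: 100% = DMSO wells and 0% = empty wells without cells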
# Procedure, shortened: as §1
# Potency is read from the fitted curve at half-maximal effect.
compound,measurement,setting,value
OCCN(CCO)c1nc(N2CCCCC2)c2nc(N(CCO)CCO)nc(N3CCCCC3)c2n1,Potency,[1],18.8 µM (active) and 14.8 µM (active)
same,Potency,[2],inactive
same,Potency,[3],inactive
same,Potency,[4],5.17 µM (active)
same,activity (max response),[4],-9.57% (inactive)
same,Potency,[5],1.46 µM (active) and inactive
CCOc1cc(C(C)(C)C)ccc1C1=N[C@@](C)(c2ccc(Cl)cc2)[C@@](C)(c2ccc(Cl)cc2)N1C(=O)N1CCN(CC(=O)N2CCOCC2)CC1,Potency,[1],11.5 µM (active)
same,Potency,[6],inactive
same,Potency,[7],inactive
same,Potency,[8],inactive
same,Potency,[3],inactive
same,Potency,[9],6.6 µM (active)
same,Potency,[10],5.88 µM (active)
same,Potency,[5],14.1 µM (active)
Cc1ccc2nc(NCCN)c3ncc(C)n3c2c1,Potency,[1],4.61 µM (active) and 2.63 µM (active)
same,Potency,[6],26.4 µM (active)
same,Potency,[11],23.5 µM (active)
same,Potency,[3],11.8 µM (active)
same,Potency,[10],20.9 µM (active)
same,Potency,[4],6.31 µM (active)
same,Potency,[5],8.91 µM (active)
CN1CCc2c(n(Cc3ccc(C(=O)NO)cc3)c3ccccc23)C1,Potency,[1],18.6 µM (active)
same,Potency,[6],inactive
same,Potency,[3],26.4 µM (active)
same,Potency,[9],23.5 µM (active)
same,Potency,[5],25.1 µM (active)
Nc1ccn([C@@H]2C(F)=C(CO)[C@@H](O)[C@H]2O)c(=O)n1,Potency,[1],1.03 µM (active)
same,Potency,[6],2.95 µM (active)
same,Potency,[11],2.63 µM (active)
same,Potency,[7],1.66 µM (active)
same,Potency,[8],6.6 µM (active)
Clc1ccc(C(Cn2ccnc2)OCc2ccc(Sc3ccccc3)cc2)c(Cl)c1 (centres undefined),Potency,[1],6.61 µM (active)
same,Potency,[11],inactive
same,Potency,[3],inactive
same,Potency,[10],inactive
O=C(Nc1cccc2c(=O)cc(-c3nn[nH]n3)oc12)c1ccc(OCCCCc2ccccc2)cc1,Potency,[1],inactive
same,Potency,[11],23.5 µM (active)
same,Potency,[12],18.7 µM (active)
same,Potency,[9],9.35 µM (active)
same,activity (max response),[4],13.6% (inactive)
CCN(CC)CCCCNc1ncc2c(n1)N(C)C(=O)N(c1c(Cl)c(OC)cc(OC)c1Cl)C2,Potency,[1],14.8 µM (active)
same,Potency,[11],26.4 µM (active)
same,Potency,[3],14.8 µM (active)
same,Potency,[9],13.2 µM (active)
same,Potency,[4],25.1 µM (active)
CN(C)[C@@H](CCOc1cccc2ccccc12)c1ccccc1,Potency,[1],23.7 µM (active)
same,Potency,[11],inactive
same,Potency,[7],inactive
same,Potency,[12],inactive
same,Potency,[10],inactive
Cc1cc(Nc2nc(N[C@@H](C)c3ncc(F)cn3)ncc2Cl)n[nH]1,Potency,[1],1.05 µM (active)
same,Potency,[2],7.43 µM (active)
same,Potency,[3],5.26 µM (active)
same,Potency,[9],1.05 µM (active)
same,Potency,[10],2.64 µM (active)
same,activity (max response),[4],-20.7% (inactive)
Cc1nc2ccc(C(=O)N3CCC4(CC3)CC(=O)c3c(cnn3C(C)C)C4)cc2[nH]1,Potency,[1],20.9 µM (active)
same,Potency,[2],inactive
same,Potency,[5],inactive
O=C(Nc1nc2cccc(-c3ccc(CN4CCS(=O)(=O)CC4)cc3)n2n1)C1CC1,Potency,[11],23.5 µM (active)
CCOC(=O)[C@H](CCc1ccccc1)N[C@H]1CCc2ccccc2N(CC(=O)O)C1=O,Potency,[11],16.6 µM (active)
CC(C)n1cc(-c2ccc3c(c2)N(C)CC3)c2c(NS(=O)(=O)c3ccn(C)n3)ccnc21,Potency,[1],18.6 µM (active)
same,activity (max response),[4],9.47% (inactive)
N/C(=N\N=C\c1ccc(Cl)cc1)N/N=C/c1ccc(Cl)cc1,Potency,[1],inactive
same,activity (max response),[4],-4.76% (inactive)
O=c1sn(-c2cccc3ccccc23)c(=O)n1Cc1ccccc1,Potency,[1],11.6 µM (active) and 8.33 µM (active)
same,activity (max response),[4],-18.3% (inactive)
COc1ccc2cc(OCC3(C(=O)O)CN(C(=O)c4ccc(F)cc4)C3)ccc2c1,Potency,[1],inactive
same,activity (max response),[4],-4.74% (inactive)
COc1cc2c(cc1OC)[C@@H]1CC(=O)[C@@H](CC(C)C)CN1CC2,Potency,[1],inactive
same,activity (max response),[4],-4.64% (inactive)
CN1CCN(CCCNc2ncc(Cl)c(-c3cc4c(C(=O)NC5CC5)cccc4s3)n2)CC1,Potency,[1],18.6 µM (active)
same,activity (max response),[4],0.565% (inactive)
CC(NN)c1ccccc1 (centres undefined),Potency,[1],inactive
same,activity (max response),[4],-4.01% (inactive)
CCN(CC)CC(=O)OCC(=O)[C@@]1(O)CC[C@H]2[C@@H]3CCC4=CC(=O)CC[C@]4(C)[C@H]3[C@@H](O)C[C@@]21C,Potency,[1],inactive
same,activity (max response),[4],11.9% (inactive)
COc1ccc(S(=O)(=O)N2c3ccc(Cl)cc3[C@@](O)(c3ccccc3Cl)[C@H]2C(=O)N2CCC[C@@H]2C(N)=O)cc1OC,Potency,[1],16.8 µM (active)
same,activity (max response),[4],-24.3% (inactive)
NC(=O)c1cccc2c(NC(CN3CCC3)c3ccc(Cl)c(C(F)(F)F)c3)ncnc12 (centres undefined),Potency,[1],2.35 µM (active)
same,Potency,[4],14.1 µM (active)
Cc1cc(-c2cnn3c(NCC4CC(C)(O)C4)cc(Oc4cccnc4)nc23)ccc1C(=O)NC1CC1 (centres undefined),Potency,[1],0.118 µM (active)
same,activity (max response),[4],-6.44% (inactive)
CN1CC(=O)N2[C@H](c3ccc4c(c3)OCO4)c3[nH]c4ccccc4c3C[C@@H]2C1=O,Potency,[1],inactive
same,activity (max response),[4],17.1% (inactive) and 13.1% (inactive)
CC(C)C[C@@H]1NC(=O)[C@@H](C(C)C)NC(=O)[C@@H]2CCCN2C(=O)[C@@H](CC(=O)O)NC(=O)[C@@H](Cc2c[nH]c3ccccc23)NC1=O,Potency,[1],9.34 µM (active)
same,activity (max response),[4],-0.875% (inactive)
CC(C)(C)C[C@H]1N[C@@H](C(=O)NC2CCC(O)CC2)[C@H](c2cccc(Cl)c2F)[C@@]12C(=O)Nc1cc(Cl)ccc12 (some centres undefined),Potency,[1],6.61 µM (active)
same,Potency,[4],25.1 µM (active)
